Source: the supplement of paper PMC6555819

These sequences were tested on LXRb homodimer (NR concentration 270 nM) (assay: PBM binding z-score (relative to random genomic background probes); higher = stronger binding; sequences stand for … in GC…GCGATTGACAGCGTAGAATGAAGG).
How it was run: (§1)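 Probes were double-stranded and carried 34-nt variable regions with direct-repeat seeds, single-nucleotide variants, half-site ablations and random human genomic background sequences, printed on custom Agilent 4×180K protein-binding microarrays. Arrays were incubated 1 h with ligand-free nuclear receptor dimers in PBS pH 7.4, 2% milk, 0.02% Triton X-100, 1 mM DTT, 0.2 mg/mL BSA and 0.4 mg/ml salmon testes DNA. Antibodies against each partner (one per run) detected binding, and scanned fluorescence was regression-normalized. Binding z-scores use the random background probes as reference.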

Sequence | PBM binding z-score
CGAACTAGGTCAAAGGACAGTGTAAGGCGACGTA | -0.314
ACTAGTTGTTCAGCTGAGGTCACACACAATTCGG | 0.715
CGTCTAAGGTCAGCAGGTCAGTGAAAGCGACGTG | 0.0498
CCTACTGGGCCAAGGTCATAGATCAGTCAAAGCA | -0.469
TAGCCTAGGTCATTGGGCCAGTATAGTACGCATC | 0.375
CAACCTAGGTCACGAAAGGTCAAAGTCGAATGAC | 2.82
ATATGTAGGTGAGGGTCATTCAGAAAGTAGGGAA | 1.43
ATCGAAAGGTCGAAAGTGAGTATACCCACCCGAA | 0.816
GATTCAGGGTCAGCTAGAGGCCAGAGTATGGAAA | -0.355
CGATCTAGGTCACCAGGACAGTGAAGAGGTTGGA | -0.455
CTAACTAGGTCACCGGAAGGTCAAAGTCCGCATG | 1.15
CGTCCAAGGTCAGCAGGTGAGTGAAAGCGACGTG | -0.689
TCTGCTTGGTCAACGATGGTCAGCTAATCTGCTA | -0.202
CAAACTAGGTCACGAAAGGTCAACGTCGAATGAC | 2.11
CGTCCAAGGTCAATGCTAGCTCAGTGAAAGCATT | 0.696
GCTGCAAGGTCAACTGATGGTCAGCTAAAGCTCG | 1.33
TAGCCTAGGTCATTCAGGGGCCAGAATAGAAAGC | 1.34

What follows are sequences tested on PPARa:RXRa (NR concentration 270 nM, RXRa partner concentration 90 nM) in the same assay as above.
How it was run: as §1

Sequence | PBM binding z-score
CGTCCAAGGTCAAAGGTCACTGAAGAGATGACGG | 7.23
CAAACTAGGTCACGAAAGGGCAAAGTCGAATGAC | 5.68
CGAACTAGGTCACCAGGACCGTGAAGAGGTTGGA | 4.88
CGTCCAAGGTCAATTCTAGGTCAGTGAAAGCATT | 5.01
CGTCCAACGTCAAGGTCAGTGAAAGAGACTCGAA | 2.04
TAGCCTAGGTCATGGGCCAGTTTACCACGCGAAC | 4.37
CGAACTAGGTCACAGGACAGTGAAAGGCGACGTA | 5.21
ATATGTAGGTCATCGGGTCATTCAGTTTGCGCAT | 6.46
CGAACTAGGTCCTTGACAGGACAGTGAATAGTAA | 0.107
AAAATGAGGTTAAGATCAGGGAAACAGAATACAT | 4.04
GCTTACGGGTCAAAGGTTATAGTATGAATAGAAT | 6.76
CGAACTAGCTCAAGGACAGTGAATCTCCGCACGC | -0.568
CGCACTAGGTCACCAGGACAGTGAAGAGGTTGGA | 4.91
CAAACCAGGTCACGAAAGGTCAAAGTCGAATGAC | 6.66
ATACCAAGGTGATCGTGAGTTCGTTGATACTAAC | 0.602
ACTAGTGGGTCAGCTGAGGTCACACACAATTCGG | 4.9
CAAGCTAGGTCAAGAGGTCAAAGTCCGCTTCCCG | 6.2
GCTATTAGGTGAAAGGGCAACCGAATGATTCTCG | 5.57
CCGACTGGGGCAAAGGTTACGATACTCAGTACGA | 5.62
GGAACTAGGGCAAAGTTGATAGCATCTGTCGACG | 5.37

Sequence | PBM binding z-score
CCTACTGGGCCAAAAAGGCCATTGATGCCGATAA | 0.629
CCTACTGGGCCACGAAAGGTCCTTGATTCAGTGA | 1.21
CGAACTAGGTCAAAGGACAGTGTAAGGCGACGTA | 5.13
ACTAGTTGTTCAGCTGAGGTCACACACAATTCGG | 3.83
CGTCTAAGGTCAGCAGGTCAGTGAAAGCGACGTG | 5.3
CCTACTGGGCCAAGGTCATAGATCAGTCAAAGCA | 4.19
TAGCCTAGGTCATTGGGCCAGTATAGTACGCATC | 3.82
CAACCTAGGTCACGAAAGGTCAAAGTCGAATGAC | 6.92
ATATGTAGGTGAGGGTCATTCAGAAAGTAGGGAA | 5.07
ATCGAAAGGTCGAAAGTGAGTATACCCACCCGAA | 3.74
GATTCAGGGTCAGCTAGAGGCCAGAGTATGGAAA | 5.13
CGATCTAGGTCACCAGGACAGTGAAGAGGTTGGA | 4.81
CTAACTAGGTCACCGGAAGGTCAAAGTCCGCATG | 6.52
CGTCCAAGGTCAGCAGGTGAGTGAAAGCGACGTG | 4.13
TCTGCTTGGTCAACGATGGTCAGCTAATCTGCTA | 0.184
CAAACTAGGTCACGAAAGGTCAACGTCGAATGAC | 6.81
CGTCCAAGGTCAATGCTAGCTCAGTGAAAGCATT | 4.83
GCTGCAAGGTCAACTGATGGTCAGCTAAAGCTCG | 5.97
TAGCCTAGGTCATTCAGGGGCCAGAATAGAAAGC | 3.9

The sequences below were run on PPARg:RXRa (NR concentration 180 nM, RXRa partner concentration 90 nM) in the same assay as above.
How it was run: as §1

Sequence | PBM binding z-score
CAAACTAGGTCACGAAAGGGCAAAGTCGAATGAC | 9.64
CGAACTAGGTCACCAGGACCGTGAAGAGGTTGGA | 8.27
TAGCCTAGGTCATGGGCCAGTTTACCACGCGAAC | 3.6
CGAACTAGGTCACAGGACAGTGAAAGGCGACGTA | 8.8
GCTTACGGGTCAAAGGTTATAGTATGAATAGAAT | 11.2
CGAACTAGCTCAAGGACAGTGAATCTCCGCACGC | 0.277
CGCACTAGGTCACCAGGACAGTGAAGAGGTTGGA | 8.32
CAAACCAGGTCACGAAAGGTCAAAGTCGAATGAC | 9.2
ATACCAAGGTGATCGTGAGTTCGTTGATACTAAC | 0.328
ACTAGTGGGTCAGCTGAGGTCACACACAATTCGG | 6.38
CAAGCTAGGTCAAGAGGTCAAAGTCCGCTTCCCG | 6.82
CCTACTGGGCCACGAAAGGTCCTTGATTCAGTGA | 1.24
CGAACTAGGTCAAAGGACAGTGTAAGGCGACGTA | 9.94
ACTAGTTGTTCAGCTGAGGTCACACACAATTCGG | 1.53
CGTCTAAGGTCAGCAGGTCAGTGAAAGCGACGTG | 4.86
TAGCCTAGGTCATTGGGCCAGTATAGTACGCATC | 3.56
CAACCTAGGTCACGAAAGGTCAAAGTCGAATGAC | 7.93
ATATGTAGGTGAGGGTCATTCAGAAAGTAGGGAA | 7.86
ATCGAAAGGTCGAAAGTGAGTATACCCACCCGAA | 2.17
CGATCTAGGTCACCAGGACAGTGAAGAGGTTGGA | 8.42
TCTGCTTGGTCAACGATGGTCAGCTAATCTGCTA | -0.488
CAAACTAGGTCACGAAAGGTCAACGTCGAATGAC | 10.6
GCTGCAAGGTCAACTGATGGTCAGCTAAAGCTCG | 4.81
TAGCCTAGGTCATTCAGGGGCCAGAATAGAAAGC | 2.33
